Screening results: PubChem BioAssay, Broad Institute
PDI turbidity: blocks human protein disulfide isomerase activity. P07237. PDI insulin aggregation turbidity, A650, 90 min. inhibition, % at 10 µM. actives 0.052% (n = 350,000). AID 588391;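 active = mean inhibition across replicates of 30% or more, whatever share of single replicates reach that level; inconclusive = mean inhibition below 30% while every single replicate reaches 30%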
SIRT5 block: sirtuin-5 (human) deacylase inhibition | inhibition, % at 15 µM | actives 1.1% (n = 330,000) | AID 652115 | Q9NXA8 | Purified SirT5, succinyl-peptide AMC, trypsin-coupled fluorescence; in the data active = inhibition above about 15%; inconclusive = no clear call, values can overlap the other calls
ERp5 inh: inhibitors of human ERp5. Q15084. ERp5 insulin aggregation, absorbance 650 nm, 90 min. inhibition, % at 9.99 µM. actives 0.05% (n = 350,000);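 active = mean replicate inhibition above about 25%, with every replicate also reaching it, limit read from the data, passing the limit was not always enough; inconclusive = only one of those two criteria met; inactive = neither criterion met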
HDAC3 inh: inhibitors of human histone deacetylase 3. inhibition, % at 8.3 µM. O15379. recombinant HDAC3, fluorogenic peptide/trypsin coupled, fluorescence. actives 0.15% (n = 320,000); in the data active = inhibition above about 26%, passing the limit was not always enough; inconclusive = no clear call, values can overlap the other calls
ERAP1 inh: blocks human ERAP1 aminopeptidase activity. recombinant ERAP1, Leu-AMC fluorescence, 60 min. inhibition, % at 10.7 µM. actives 0.15% (n = 340,000);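 active = mean replicate inhibition of at least 30%, or all replicates individually reaching that 30% level; inactive = mean below 30% and not every replicate reaching it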;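 note: 0% = neutral control wells and 100% = L-leucinethiol positive control wells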
Target sequence (Q9NZ08 whole entry, looked up): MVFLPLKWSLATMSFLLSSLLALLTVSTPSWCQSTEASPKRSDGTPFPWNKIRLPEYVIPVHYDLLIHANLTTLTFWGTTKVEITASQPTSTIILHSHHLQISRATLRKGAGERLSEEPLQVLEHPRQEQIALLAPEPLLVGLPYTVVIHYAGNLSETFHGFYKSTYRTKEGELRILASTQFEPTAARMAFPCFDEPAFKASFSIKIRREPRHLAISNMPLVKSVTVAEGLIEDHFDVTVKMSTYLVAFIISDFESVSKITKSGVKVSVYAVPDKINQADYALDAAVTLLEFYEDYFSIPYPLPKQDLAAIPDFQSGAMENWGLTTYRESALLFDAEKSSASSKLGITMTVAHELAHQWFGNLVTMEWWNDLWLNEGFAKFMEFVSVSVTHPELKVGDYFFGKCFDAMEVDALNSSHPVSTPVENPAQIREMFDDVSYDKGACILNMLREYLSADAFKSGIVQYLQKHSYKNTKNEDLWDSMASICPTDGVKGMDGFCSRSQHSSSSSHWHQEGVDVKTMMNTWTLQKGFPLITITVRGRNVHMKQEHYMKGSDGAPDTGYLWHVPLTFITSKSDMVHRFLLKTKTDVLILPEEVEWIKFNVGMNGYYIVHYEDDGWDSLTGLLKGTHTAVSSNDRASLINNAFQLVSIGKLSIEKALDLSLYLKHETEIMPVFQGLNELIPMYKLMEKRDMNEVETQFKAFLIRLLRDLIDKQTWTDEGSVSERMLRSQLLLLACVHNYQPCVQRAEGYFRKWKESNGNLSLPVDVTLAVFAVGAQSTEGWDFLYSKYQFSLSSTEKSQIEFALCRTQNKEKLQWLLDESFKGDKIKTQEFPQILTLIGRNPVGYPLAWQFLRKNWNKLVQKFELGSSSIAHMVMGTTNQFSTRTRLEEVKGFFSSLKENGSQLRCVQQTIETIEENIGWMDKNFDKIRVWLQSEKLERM
* = called active by the depositor; u = inconclusive; x = no result shown; ! = a repeat was not active. Many of the other results were omitted from the sample, so hits are more common in it than they were.

SMILES	PDI turbidity	SIRT5 block	ERp5 inh	HDAC3 inh	ERAP1 inh
C[C@@H]1CN([C@H](C)CO)C(=O)c2cc(NC(=O)NC3CCCCC3)ccc2O[C@@H](C)CCCCO[C@@H]1CN(C)Cc1ccc(Cl)c(Cl)c1	x	23.9*	3.5	x	0.4
C[C@H](CO)N1C[C@H](C)[C@H](CN(C)C(=O)Nc2ccc(F)cc2)Oc2cc(/C=C/c3ccccc3)ccc2S1(=O)=O	x	20.8*	1.4	x	2.9
CCC(=O)N[C@H]1C=C[C@H](CC(=O)NCC2CCCCC2)O[C@H]1CO	x	-11.0	9.5	x	3.0
CCC(=O)N1CC2(CCN(Cc3cccnc3)CC2)c2c(n(C)c3cc(OC)ccc23)[C@H]1CO	x	-4.5	0.9	x	-2.4
CCC(=O)N1CC[C@@H]2[C@H]1c1cc(-c3ccc(C(=O)N(C)C)cc3)ccc1N[C@@H]2CO	x	-1.2	0.2	x	2.8
C[C@@H]1CN([C@@H](C)CO)C(=O)c2cc(Br)cnc2O[C@H]1CN(C)Cc1ccccc1	x	1.1	-8.5	x	1.8
O=C(C[C@H]1C[C@H]2c3cc(NC(=O)C4CCOCC4)ccc3O[C@H]2[C@H](CO)O1)NCc1ccc2c(c1)OCO2	x	x	4.9	x	-0.2
CS(=O)(=O)c1ccc2nc(N)sc2c1	10.9	x	x	-1.7	x
COCCN(C(=O)COC(=O)c1cc2c(s1)CCC2)c1c(N)n(Cc2ccccc2)c(=O)[nH]c1=O	5.1	15.4*	3.6	-8.8	1.4
C[C@H]1CCCCO[C@@H](CN(C)S(=O)(=O)c2ccc(Cl)cc2)[C@@H](C)CN([C@@H](C)CO)C(=O)c2cc(NS(=O)(=O)c3ccccc3)ccc2O1	-19.0	2.7	-1.0	x	-0.6
C[C@H](CO)N1C[C@H](C)[C@H](CN(C)S(=O)(=O)c2ccc(F)cc2)Oc2cc(C#Cc3ccc(F)cc3)ccc2S1(=O)=O	x	27.4*	-0.7	x	-0.9
O=C(CSc1nc2nn(-c3ccccc3)c(=O)c-2c2n1CCCCC2)c1ccc(O)c(O)c1	53.1*	x	x	-2.8	x
Cc1noc(C)c1S(=O)(=O)N(C)C[C@@H]1OCCCC[C@@H](C)Oc2ccc(NS(=O)(=O)c3ccc(Cl)cc3)cc2C(=O)N([C@H](C)CO)C[C@H]1C	x	-1.8	8.8	x	1.3
Cc1ccc(-n2c(SCC(=O)NCC3CCCO3)nc3ccccc3c2=O)cc1C (stereo not drawn)	-0.8	-1.0	-3.0	-13.4	4.8
CCC(C)N(C(=O)COC(=O)c1nc2nc(C)cc(C)n2n1)C1CCS(=O)(=O)C1 (stereo not drawn)	-3.8	3.4	15.3	-0.5	87.9*
O=C(c1cnccn1)N1CC(=O)N2[C@@H](CO)[C@H](c3ccc(C#CC4CC4)cc3)[C@@H]2C1	x	23.1*	-0.6	x	-2.1
COC1=C/C(=C/c2c(N)n3cc(C)sc3nc2=O)C=CC1=O	u	-0.8	-0.4	10.8	0.9
COc1ccc(S(=O)(=O)N(C)C[C@H]2OCCCC[C@@H](C)Oc3ccc(NS(=O)(=O)c4ccc(C)cc4)cc3C(=O)N([C@@H](C)CO)C[C@H]2C)cc1	x	24.5*	-3.0	x	-0.4
C[C@H]1CN=C(Nc2ccccc2)N1CCC1CCCCC1	-4.5	22.5*	3.9	-0.2	-2.1
O=C(NC1CCC1)[C@H]1[C@H](CO)[C@H]2Cn3c(ccc(-c4ccc(F)cc4)c3=O)[C@@H]1N2	x	-32.4	1.1	x	-0.4
COCC#Cc1cnc2c(c1)C(=O)N([C@@H](C)CO)C[C@@H](C)[C@@H](CN(C)C(=O)Cc1ccccc1)O2	x	-1.8	0.3	x	-3.8
CCCN(CC(=O)Nc1ccccc1C)C(=O)c1ccc(C2SCCS2)cc1	-3.6	-0.6	5.7	80.3*	-2.2
COc1ccc(Sc2cc(C(F)(F)F)nc(-c3ccccn3)n2)cc1	6.5	x	x	-3.0	x
CCOC(=O)C1=C[C@@H](c2ccccc2)N(S(=O)(=O)c2ccc(C)cc2)[C@H]1c1ccccc1Cl	x	23.4*	-4.0	x	13.7
CCCCCCCCCCCCCCC(O)C[N+](C)(CCO)CCO (stereo not drawn)	23.9	2.1	6.5	x	64.2*
SMILES	PDI turbidity	SIRT5 block	ERp5 inh	HDAC3 inh	ERAP1 inh
Cn1cnc(S(=O)(=O)N2CC[C@H]3[C@H](CO)Nc4ccc(-c5ccc(F)cc5)cc4[C@H]32)c1	x	-3.6	-3.8	x	2.5
COC(=O)[C@H](Cc1c[nH]c2ccccc12)NC(=O)NCc1ccc(OC)c(OC)c1	1.1	30.0*	4.7	-3.2	-3.0
COc1ccc(S(=O)(=O)Nc2ccc3c(c2)C(=O)N([C@H](C)CO)C[C@H](C)[C@@H](CN(C)S(=O)(=O)c2ccc(C)cc2)OCCCC[C@@H](C)O3)cc1	x	13.1	6.7	x	-0.3
COc1ccc2c3c(n(C)c2c1)[C@H](CO)N(C(=O)CC1CC1)CC31CCN(C(=O)C2CC2)CC1	x	-4.5	-3.1	x	0.4
COc1ccc(C(CNC(=O)c2cccc(S(=O)(=O)N3CCCCC3)c2)N2CCCC2)cc1 (stereo not drawn)	-4.0	24.2*	3.7	2.3	1.6
CCS(=O)(=O)N1CC2(C1)[C@H](c1ccccc1)[C@@H](CO)N2C(=O)C1CC1	x	-0.8	7.9	x	0.3
COCCNC(=O)C[C@@H]1C[C@H]2c3cc(NC(=O)NC4CCCC4)ccc3O[C@H]2[C@@H](CO)O1	x	-8.9	81.7*	x	0.3
O=C(O)c1ccc2c(c1)C1C=CCC1C(c1cc3c(cc1Br)OCO3)N2 (stereo not drawn)	2.1	0.7	-0.5	-0.3	0.8
C[C@@H]1CN([C@@H](C)CO)C(=O)c2cc(NC(=O)CCN3CCOCC3)ccc2O[C@H]1CN(C)Cc1ccc(C(F)(F)F)cc1	x	25.8*	-0.2	x	-3.8
Cc1ccc(S(=O)(=O)N(C)C[C@H]2Oc3ccc(NC(=O)CCN4CCOCC4)cc3CC(=O)N([C@@H](C)CO)C[C@@H]2C)cc1	x	1.3	-2.5	x	-2.6
Cc1noc(C)c1S(=O)(=O)Nc1ccc2c(c1)C(=O)N([C@@H](C)CO)C[C@H](C)[C@H](CN(C)C(=O)Nc1ccc3c(c1)OCO3)OCCCC[C@H](C)O2	x	1.2	2.8	x	2.1
COc1ccc(Cl)cc1-c1n[nH]c(=S)n1C1CCCCC1	11.7	x	x	2.2	x
CCOc1ccc(N)c(SSc2cc(OCC)ccc2N)c1	-5.3	-0.6	1.1	-0.2	37.7*
COc1ccccc1C(CC(=O)c1ccccc1)C(=O)c1ccccc1 (stereo not drawn)	x	17.1*	1.0	x	x
CC(C)CC#Cc1ccc2c(c1)O[C@@H](CN(C)C(=O)C1CCCCC1)[C@H](C)CN([C@H](C)CO)S2(=O)=O	x	19.2*	5.9	x	8.3
C=CC[C@@H](CC(=O)OC(C)(C)C)C(=O)OC[C@@H]1CCCN1C(=O)[C@@H](CC=C)CC(=O)N[C@@H](CO)Cc1ccccc1	3.2	25.3*	1.5	2.4	3.1
C[C@H]1CN([C@@H](C)CO)S(=O)(=O)c2ccc(C#CC(C)(C)O)cc2O[C@@H]1CN(C)Cc1ccc(-c2ccccc2)cc1	x	19.6*	3.9	x	2.1
CC1(C)CC(N2CCCC2)=CC(=[N+]2CCCC2)C1	-7.1	1.0	-4.4	13.7	63.5*
C=Cc1ccc(CSc2cc(C)nc3nc(C)nn23)cc1	6.6	-2.9	-6.8	31.1*	-1.6
